Results on three compounds are retold here after PubChem BioAssay (EPA / NIEHS).

Each structure is given as a SMILES string. Active and inactive are the calls of the source. Rule for the calls: active = hit-call score of the fitted dose curve at least 0.9, where 1 is the maximum; inactive = score below 0.9.

What all share (settings): mRNA level, 48 h; actives raise or lower the signal
Read-out in assay [1]: Bcl-2 (BAX) gene, BAX (gene 581)
Briefly: LTEA_HepaRG_BAX: Life Technologies and Expression Analysis (LTEA) Assay for Bcl-2 (BAX) gene using HepaRG (AID 2283470). In a few lines:
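Gene expression measured by Fluidigm qRT-PCR with three housekeeping genes for normalisation. HepaRG cells, plated 48 h beforehand, treated 48 h at up to 100 uM (8-point, half-log) in 0.5% DMSO. Bidirectional fitting versus DMSO.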

Read-out in assay [2]: adenosine kinase (ADK) gene, ADK (gene 132)
Briefly: LTEA_HepaRG_ADK: Life Technologies and Expression Analysis (LTEA) Assay for adenosine kinase (ADK) gene using HepaRG (AID 2283471). The method, boiled down: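 Read-out is ADK transcript level measured by qRT-PCR and normalised to three housekeeping genes. Cells are human HepaRG, dosed for 48 h at up to 100 uM in 0.5% DMSO. Gain or loss of signal is fitted against DMSO controls.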

Read-out in assay [3]: Alpha-fetoprotein (AFP) gene, AFP (gene 174)
Briefly: LTEA_HepaRG_AFP: Life Technologies and Expression Analysis (LTEA) Assay for Alpha-fetoprotein (AFP) gene using HepaRG (AID 2283472). In a few lines:
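AFP transcript measured by TaqMan qRT-PCR with three housekeeping genes for normalization, after 48 h chemical treatment of HepaRG cells (top 100 uM, half-log steps, 0.5% DMSO). Gain or loss fitted against vehicle.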

Read-out in the next assay: BCL2L11 (gene 10018)
Nature of the assay: LTEA_HepaRG_BCL2L11: Life Technologies and Expression Analysis (LTEA) Assay for Bcl-2 (BCL2L11) gene using HepaRG (AID 2283473). The method, boiled down: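 Human hepatic HepaRG cultures are treated 48 h with test chemicals (maximum 100 uM, 0.5% DMSO vehicle). Expression of BCL2L11 is measured by qRT-PCR against ACTB, GAPDH and POLR2A, with activity in either direction scored relative to vehicle.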

Read-out in assay [4]: Apolipoprotein A-V (APOA5) gene, APOA5 (gene 116519)
Nature of the assay: LTEA_HepaRG_APOA5: Life Technologies and Expression Analysis (LTEA) Assay for Apolipoprotein A-V (APOA5) gene using HepaRG (AID 2283474). The method, boiled down:
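Concentration-response of APOA5 expression in HepaRG: eight half-log doses to 100 uM, 48 h, qRT-PCR normalized to ACTB/GAPDH/POLR2A, bidirectional fitting with 0.5% DMSO as baseline.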

Read-out in assay [5]: Apoptosis regulator Bcl-2 (Homo sapiens) (UniProt P10415)
Briefly: LTEA_HepaRG_BCL2: Life Technologies and Expression Analysis (LTEA) Assay for Bcl-2 gene using HepaRG (AID 2283475). In a few lines:
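qRT-PCR of BCL2 transcript, normalized to three housekeeping genes (ACTB, GAPDH, POLR2A), after 48 h chemical exposure of HepaRG cells; concentrations top 100 uM with half-log dilutions, 0.5% DMSO vehicle, duplicates; changes up or down fitted relative to vehicle.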

Read-out in assay [6]: Bcl-2 (BID) gene, BID (gene 637)
Briefly: LTEA_HepaRG_BID: Life Technologies and Expression Analysis (LTEA) Assay for Bcl-2 (BID) gene using HepaRG (AID 2283476). In a few lines:
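Duplicate 48 h treatments of HepaRG cells in serum-free induction medium spanned 100 uM downward in half-log steps, 0.5% DMSO. Transcript change quantified by qRT-PCR against three housekeeping genes, fitted up or down versus DMSO.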

Read-out in another assay: Caspase-3 (Homo sapiens) (UniProt P42574)
Briefly: LTEA_HepaRG_CASP3: Life Technologies and Expression Analysis (LTEA) Assay for cysteine-aspartic acid protease (CASP3) using HepaRG (AID 2283477). The method, boiled down:
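Transcript-level assay: CASP3 mRNA in human HepaRG after 48 h treatment, eight half-log concentrations from 100 uM in 0.5% DMSO, quantified by qRT-PCR.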

Read-out in assay [7]: Cytochrome P450 (CYP24A1), CYP24A1 (gene 1591)
Briefly: LTEA_HepaRG_CYP24A1: Life Technologies and Expression Analysis (LTEA) Assay for Cytochrome P450 (CYP24A1) using HepaRG (AID 2283478). In a few lines:
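Gene expression of CYP24A1 by TaqMan qRT-PCR in HepaRG after 48 h treatment, highest concentration 100 uM; activity fitted in both directions relative to DMSO vehicle.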

Read-out in assay [8]: Cytochrome P450 (CYP1A2), CYP1A2 (gene 1544)
Nature of the assay: LTEA_HepaRG_CYP1A2: Life Technologies and Expression Analysis (LTEA) Assay for Cytochrome P450 (CYP1A2) using HepaRG (AID 2283479). The method, boiled down: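 In duplicate wells, HepaRG cultures maintained in 0.5% DMSO were treated 48 h across an 8-point, half-log series topping at 100 uM; phenobarbital (1 mM) served as induction control. Expression was read by qRT-PCR.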

Read-out in assay [9]: cysteine-aspartic acid protease (CASP8), CASP8 (gene 841)
Nature of the assay: LTEA_HepaRG_CASP8: Life Technologies and Expression Analysis (LTEA) Assay for cysteine-aspartic acid protease (CASP8) using HepaRG (AID 2283480). In a few lines: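 Concentration-response in duplicate up to 100 uM (half-log steps, 0.5% DMSO) on differentiated HepaRG cultures for 48 h. Expression change of CASP8 mRNA is determined by TaqMan qRT-PCR with housekeeping-gene normalization.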

Read-out in assay [10]: Cytochrome P450 (CYP2B6), CYP2B6 (gene 1555)
Briefly: LTEA_HepaRG_CYP2B6: Life Technologies and Expression Analysis (LTEA) Assay for Cytochrome P450 (CYP2B6) using HepaRG (AID 2283481). The method, boiled down:
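Human HepaRG, 48 h dosing, 0.5% DMSO vehicle, top dose 100 uM. CYP2B6 transcript by qRT-PCR, housekeeping-normalized, bidirectional curve fit.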

Read-out in assay [11]: Cytochrome P450 2C19 (Homo sapiens) (UniProt P33261)
Nature of the assay: LTEA_HepaRG_CYP2C19: Life Technologies and Expression Analysis (LTEA) Assay for CYP2C19 using HepaRG (AID 2283482). In a few lines: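 Endpoint: CYP2C19 mRNA change, bidirectional fit vs 0.5% DMSO. Cells: HepaRG, 48 h exposure, eight-point series topping at 100 uM. Quantitation: qRT-PCR normalized to ACTB, GAPDH, POLR2A.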

Read-out in the next assay: CYP2C9 (gene 1559)
Nature of the assay: LTEA_HepaRG_CYP2C9: Life Technologies and Expression Analysis (LTEA) Assay for CYP2C9 using HepaRG (AID 2283484). The method, boiled down:
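Eight-point concentration-response (highest 100 uM, half-log dilutions) in HepaRG cells for 48 h; CYP2C9 expression by qRT-PCR normalized to ACTB, GAPDH, POLR2A. Bidirectional fit, DMSO baseline.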

Read-out in another assay: CYP2E1 (gene 1571)
Nature of the assay: LTEA_HepaRG_CYP2E1: Life Technologies and Expression Analysis (LTEA) Assay for CYP2E1 using HepaRG (AID 2283485). In a few lines:
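CYP2E1 transcript measured by Fluidigm qRT-PCR against three housekeeping genes in human HepaRG cells treated 48 h (top 100 uM, half-log steps, 0.5% DMSO vehicle). Gain or loss fitted relative to DMSO baseline.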

Read-out in the next assay: CYP4A11 (gene 1579)
Briefly: LTEA_HepaRG_CYP4A11: Life Technologies and Expression Analysis (LTEA) Assay for CYP4A11 using HepaRG (AID 2283486). In a few lines: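 Human hepatic HepaRG cultures receive duplicate 48 h exposures across a concentration-response series topping at 100 uM. Expression changes in CYP4A11 are measured by qRT-PCR relative to DMSO controls.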

Read-out in assay [12]: Cytochrome P450 3A4 (Homo sapiens) (UniProt P08684)
Briefly: LTEA_HepaRG_CYP3A4: Life Technologies and Expression Analysis (LTEA) Assay for CYP3A4 using HepaRG (AID 2283487). In a few lines: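 HepaRG, 48 h exposure, 8-pt CRC from 100 uM (half-log), 0.5% DMSO, duplicates; serum-free induction medium. Readout: CYP3A4 mRNA, qRT-PCR, ACTB/GAPDH/POLR2A normalization. Bidirectional fit vs DMSO.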

Read-out in assay [13]: DNA damage-inducible transcript 3 (DDIT3), DDIT3 (gene 1649)
Briefly: LTEA_HepaRG_DDIT3: Life Technologies and Expression Analysis (LTEA) Assay for DNA damage-inducible transcript 3 (DDIT3) using HepaRG (AID 2283488). In a few lines: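 DDIT3 transcript was quantified by qRT-PCR with ACTB/GAPDH/POLR2A normalization after 48 h chemical treatment of differentiated HepaRG cells in 0.5% DMSO. Dosing was eight-point, half-log, top 100 uM, duplicate wells. Curves fitted bidirectionally versus DMSO.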

Read-out in assay [14]: Pro-epidermal growth factor (Homo sapiens) (UniProt P01133)
Briefly: LTEA_HepaRG_EGF: Life Technologies and Expression Analysis (LTEA) Assay for Epidermal growth factor (EGF) using HepaRG (AID 2283489). The method, boiled down:
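Concentration-response mRNA assay: HepaRG cells dosed 48 h (max 100 uM, 0.5% DMSO), EGF measured by qRT-PCR and normalized to ACTB/GAPDH/POLR2A.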

Read-out in another assay: CYP2C8 (gene 1558)
Briefly: LTEA_HepaRG_CYP2C8: Life Technologies and Expression Analysis (LTEA) Assay for CYP2C8 using HepaRG (AID 2283483). In a few lines: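 This is a transcriptional endpoint in HepaRG cultures: 48 h exposure, highest concentration 100 uM. CYP2C8 mRNA is quantified by TaqMan qRT-PCR.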

Sequence of Caspase-3 (Homo sapiens) (P42574 whole entry, looked up): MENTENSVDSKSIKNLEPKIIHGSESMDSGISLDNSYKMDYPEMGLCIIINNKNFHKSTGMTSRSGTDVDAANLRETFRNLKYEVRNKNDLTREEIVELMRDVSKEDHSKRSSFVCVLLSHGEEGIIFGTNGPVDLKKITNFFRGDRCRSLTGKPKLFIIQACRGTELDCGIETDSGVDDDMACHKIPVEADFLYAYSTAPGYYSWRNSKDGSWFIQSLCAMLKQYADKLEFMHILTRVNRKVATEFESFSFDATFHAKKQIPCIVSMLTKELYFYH
Sequence of Apoptosis regulator Bcl-2 (Homo sapiens) (P10415 whole entry, looked up): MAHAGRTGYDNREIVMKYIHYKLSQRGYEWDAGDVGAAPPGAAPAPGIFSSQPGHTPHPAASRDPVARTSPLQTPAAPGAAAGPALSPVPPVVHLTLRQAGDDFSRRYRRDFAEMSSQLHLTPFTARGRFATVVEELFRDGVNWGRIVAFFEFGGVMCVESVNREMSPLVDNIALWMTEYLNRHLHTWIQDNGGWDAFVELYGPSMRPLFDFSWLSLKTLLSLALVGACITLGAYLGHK
Sequence of Cytochrome P450 3A4 (Homo sapiens) (P08684 whole entry, looked up): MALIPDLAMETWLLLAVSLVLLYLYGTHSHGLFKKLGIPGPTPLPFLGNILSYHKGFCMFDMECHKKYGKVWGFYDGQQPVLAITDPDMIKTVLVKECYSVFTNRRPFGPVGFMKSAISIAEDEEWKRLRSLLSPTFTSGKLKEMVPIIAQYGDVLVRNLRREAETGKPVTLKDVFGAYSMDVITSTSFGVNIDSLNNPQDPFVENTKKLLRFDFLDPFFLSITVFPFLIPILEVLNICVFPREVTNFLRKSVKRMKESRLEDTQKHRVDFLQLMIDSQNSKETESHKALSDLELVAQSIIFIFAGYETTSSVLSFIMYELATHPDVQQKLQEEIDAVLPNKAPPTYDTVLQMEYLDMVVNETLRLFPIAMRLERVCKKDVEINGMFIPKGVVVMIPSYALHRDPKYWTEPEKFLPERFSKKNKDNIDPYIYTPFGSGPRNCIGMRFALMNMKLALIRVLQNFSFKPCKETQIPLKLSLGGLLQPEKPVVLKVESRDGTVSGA
Sequence of Cytochrome P450 2C19 (Homo sapiens) (P33261 whole entry, looked up): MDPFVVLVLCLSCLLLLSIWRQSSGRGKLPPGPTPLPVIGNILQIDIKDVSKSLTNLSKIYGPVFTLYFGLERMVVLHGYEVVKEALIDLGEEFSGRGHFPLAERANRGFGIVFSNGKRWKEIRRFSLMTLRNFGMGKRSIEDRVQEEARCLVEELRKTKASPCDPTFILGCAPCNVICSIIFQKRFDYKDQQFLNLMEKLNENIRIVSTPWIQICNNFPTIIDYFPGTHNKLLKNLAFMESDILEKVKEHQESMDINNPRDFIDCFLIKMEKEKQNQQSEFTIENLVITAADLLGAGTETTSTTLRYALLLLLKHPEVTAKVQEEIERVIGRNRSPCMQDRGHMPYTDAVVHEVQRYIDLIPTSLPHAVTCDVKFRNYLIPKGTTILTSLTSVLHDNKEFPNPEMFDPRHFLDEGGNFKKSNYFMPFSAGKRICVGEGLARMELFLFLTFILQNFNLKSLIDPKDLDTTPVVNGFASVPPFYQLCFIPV

Take `CCOP(=S)(OCC)Oc1nc(Cl)n(C(C)C)n1`: the outcome (in assay [1]; in [2]; with BCL2L11 (gene 10018); in [5]; in assay [6]; in the assay with Caspase-3 (Homo sapiens)) was inactive. In addition, the result (in assay [7]; in [9]; with CYP2C9 (gene 1559); in assay [13]; in [14]) was inactive. Also, the AC50 (commonly the concentration giving half of the maximal activity seen) in assay [3] is 21.2 µM (active); in assay [4], 21.4 µM (active); in assay [8], 11.3 µM (active); in assay [10] it was 1.78 µM (active); in assay [11], 12.7 µM (active); with CYP2E1 (gene 1571), 26.5 µM (active). For the same compound, the half-maximal activity concentration (AC50) with CYP4A11 (gene 1579) was 42.3 µM (active); in assay [12], 4.55 µM (active).
Consider `Cc1ccc(N=CN(C)C=Nc2ccc(C)cc2C)c(C)c1`, for which the call (in [1]; in [2]; in assay [3]; with BCL2L11 (gene 10018); in assay [4]; in assay [5]) was inactive. The outcome (in assay [6]; with Caspase-3 (Homo sapiens); in assay [7]; in [9]; in [11]; with CYP2C8 (gene 1558)) was inactive. Moreover, the compound was classed as inactive (in the assay with CYP2C9 (gene 1559); with CYP2E1 (gene 1571); in the assay with CYP4A11 (gene 1579); in assay [12]; in assay [13]; in [14]). Besides, the AC50 in assay [8] is 51.6 µM (active); in assay [10], 30.3 µM (active).
As to `N#CN=C1SCCN1Cc1ccc(Cl)nc1`, the outcome (in assay [1]; in assay [2]; in assay [3]; in the assay with BCL2L11 (gene 10018); in assay [4]; in assay [5]) was inactive. Besides, the outcome (in [6]; with Caspase-3 (Homo sapiens); in assay [7]; in [9]; with CYP2C8 (gene 1558); with CYP2C9 (gene 1559)) was inactive. Moreover, the compound was classed as inactive (in the assay with CYP2E1 (gene 1571); with CYP4A11 (gene 1579); in [13]; in assay [14]). Moreover, the AC50 in [10] was 28.6 µM (active); in [11] it was 34.1 µM (active); in assay [12], 30.6 µM (active).
